Experimental data reported in PubChem BioAssay (NCATS).
Records with an inconclusive call do not appear. Where a call stands in place of a potency, no number is given. Active and inactive are the calls of the source. The call rests on the fitted dose curve; in most records, active means well fitted inhibition curve with a large enough effect; inconclusive means small, poorly fitted or top-dose-only effect; inactive means no such curve, though single readings can be large or run the other way.

molecular target: Cytochrome P450 2C9 (Homo sapiens) (UniProt P11712); assay: qHTS Assay for Inhibitors and Substrates of Cytochrome P450 2C9 (AID 883); conditions: recombinant CYP2C9, luciferin-H luminescence, 60 min; series mostly up to 11.4 µM; further: nearly all actives have a fitted effect of over 60% in size
Sequence (P11712 whole entry, looked up): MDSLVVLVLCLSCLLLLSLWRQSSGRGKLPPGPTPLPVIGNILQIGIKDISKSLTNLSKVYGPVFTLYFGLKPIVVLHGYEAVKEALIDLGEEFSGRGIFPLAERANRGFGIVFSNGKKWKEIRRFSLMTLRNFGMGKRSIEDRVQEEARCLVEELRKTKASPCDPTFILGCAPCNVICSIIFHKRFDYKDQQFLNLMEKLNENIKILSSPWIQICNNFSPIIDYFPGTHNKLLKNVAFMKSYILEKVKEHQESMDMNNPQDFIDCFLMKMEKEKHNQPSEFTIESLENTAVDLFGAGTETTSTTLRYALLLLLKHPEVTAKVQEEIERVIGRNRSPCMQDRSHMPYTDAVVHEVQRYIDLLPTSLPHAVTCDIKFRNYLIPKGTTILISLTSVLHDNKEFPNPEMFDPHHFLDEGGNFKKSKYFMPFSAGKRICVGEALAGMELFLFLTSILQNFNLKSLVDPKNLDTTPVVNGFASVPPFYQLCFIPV
Method: NIH Molecular Libraries Screening Centers Network [MLSCN] NIH Chemical Genomics Center [NCGC] MLSCN Grant: None NCGC Assay Overview: The P450 gene superfamily is involved in the metabolism and clearance of xenobiotics. This assay used human CYP2C9 to measure the hydroxylation of deoxyluciferin (Luciferin-H; P450 Glo-Buffer) to luciferin. The luciferin is then measured by luminescence after the addition of a luciferase detection reagent. Luciferin-H concentration in the assay was equal to its Michaelis constant KM for CYP2C9. Inhibitors and some substrates limit the production of luciferin, and decrease measured luminescence.
NCGC Assay Protocol Summary: Two uL of enzyme and substrate mix (final concentrations: 10nM CYP2C9, 100uM Luciferin-H, 25mM KPO4) were dispensed into a white, solid bottom 1536-well microtiter plate. 23nL of compound was transferred by a pin tool. The plate was incubated at 37C for 10 min. Two uL of an NADPH regeneration solution (Promega supplied reagent) was dispensed and the reaction was allowed to continue for 60 min at 37C. Then the reaction was stopped by reconstituted P450 Glo-Buffer. After another 20 min of incubation the plate was read on the ViewLux (Perkin Elmer) at 60 sec exposure and 2x2 binning. This protocol was carried out with Promega-Glo reagents and further information can be found at http://www.promega.com/tbs/tb325/tb325.pdf. Data were normalized to the to AC100 inhibition (57uM sulphaphenazole). Keywords: P450, CYP2C9, Luciferase, MLSMR, MLSCN, NIH Roadmap, qHTS, NCGC
Potency means the concentration at half of the fitted maximal effect.

Row | Compound | Potency
1 | O=C(O)C1Cc2c([nH]c3ccccc23)C(c2ccccc2)N1 (stereo not given) | inactive
2 | COC(=O)C1=C(C)N(Cc2ccccc2)C2=C3C(=O)N(c4ccccc4)C(=O)C3[C@@](O)(C(=O)OC)C(=O)N2C1c1ccccc1 (stereo not given in full) | inactive
3 | O=C1/C(=C/c2ccccc2)Oc2ccccc21 | inactive
4 | CO[C@H]1COC(=O)C/C=C\[C@H](C)[C@@H](OC)COC(=O)[C@H](C)COC(=O)C/C=C\[C@@H]1C | inactive
5 | CCOC(=O)CCCCC1=CC2=CC(=O)C(C)(O)C(=O)C2=CO1 (stereo not given) | inactive
6 | COC1(C#CC2C=CC(OC(C)=O)C(COC(C)=O)O2)CCCCC1 (stereo not given) | inactive
7 | COC(=O)NC(c1ccc(Cl)cc1)C(C(C)=O)C(=O)OC (stereo not given) | inactive
8 | COC(=O)C1=C(C)N(Cc2ccccc2)C2=C(C(C)=O)C(c3ccccc3)[C@@](O)(C(=O)OC)C(=O)N2C1c1ccccc1 (stereo not given in full) | inactive
9 | CCCCC#CC1C=CC(Oc2ccc(OC)cc2)C(CO)O1 (stereo not given) | inactive
10 | COC(=O)[C@@H]1CC[C@H](C)[C@@H](c2ccc(C)cc2)N1C(=O)c1ccc(/C=N\OC[C@@H](O)COCc2ccco2)cc1 | 3.98 µM (active)
11 | CCOC(=O)OCC1OC(c2ccccc2)C=CC1Oc1ccc2oc(=O)cc(C)c2c1 (stereo not given) | inactive
12 | COc1ccc(OC2C=CC(c3ccccc3)OC2CO)cc1 (stereo not given) | inactive
13 | C=CCOC(=O)C(C(=O)CC)C(NC(=O)OC)c1ccc(F)cc1 (stereo not given) | inactive
14 | COc1ccccc1/C=C/C1=CC2(C)CC1(C)C(c1ccccc1OC)CC2=O (stereo not given) | 3.98 µM (active)
15 | O=C1C[C@@H](O)[C@@H](O)[C@H]2[C@@H]3C(=O)N(Cc4ccccc4)C(=O)[C@@H]3CC[C@H]12 | inactive
16 | CC1C=CCCOC1c1ccccc1 (stereo not given) | inactive
17 | COC(=O)C/C=C/C(C)C(OCc1cccc(-c2ccccc2)c1)C1CCCCC1 (stereo not given) | inactive
18 | CCC/C=C/C1C(=O)C2OC2C2(OCC(CC)(CC)CO2)C1CO (stereo not given) | inactive
19 | OCC1OC(c2ccc3c(c2)OCO3)C=CC1Oc1ccc(C2CCCC2)cc1 (stereo not given) | inactive
20 | C[C@@]12CCC3c4ccc(OC5C=CC(c6ccccc6)OC5CO)cc4CCC3C1CCC2=O (stereo not given in full) | inactive

Row | Compound | Potency
21 | COC(=O)NC(c1ccco1)[C@]1(C(C)=O)CCCC1=O (stereo not given in full) | inactive
22 | CC1CCC(C(=O)O)NC1c1cccc(N2CCCC2=O)c1 (stereo not given) | inactive
23 | CCCC[C@@H]1C[C@H]1C(NC(=O)c1cccnc1)c1ccc(-c2ccccc2)cc1 (stereo not given in full) | 5.01 µM (active)
24 | Cc1cc(F)ccc1OC1C=CC(c2ccc3c(c2)OCO3)OC1CO (stereo not given) | 3.16 µM (active)
25 | COC(=O)NC(c1cccc(F)c1)C(C(C)=O)C(=O)OC (stereo not given) | inactive
26 | COC(=O)NC(c1ccccc1)[C@]1(C(C)=O)CCCC1=O (stereo not given in full) | inactive
27 | CCN1C(C)=C(C(=O)OC)C(c2ccccc2)N2C(=O)[C@@]3(C(=O)OC)O[C@@]12C1C(=O)N(C)C(=O)C13 (stereo not given in full) | inactive
28 | CO/N=C\c1ccc(C(=O)N2[C@H](c3ccc(C)cc3)[C@@H](C)CC[C@H]2C(=O)OC)cc1 | 2.51 µM (active)
29 | COC(=O)NC(c1ccc(F)cc1)C(C(C)=O)C(=O)OC (stereo not given) | inactive
30 | CCOC(=O)[C@]1(C(NC(=O)OC)c2cccc(F)c2)CCCC1=O (stereo not given in full) | inactive
31 | COC(=O)C1=C2N(Cc3ccccc3)C(C)=C(C(=O)OC)C(c3ccccc3)N2C(=O)[C@](O)(C(=O)OC)C1 (stereo not given in full) | inactive
32 | CCCNC(=O)OC[C@H]1O[C@@H](CCO/N=C\[C@@H](NS(=O)(=O)c2ccc(C)cc2)[C@H](C)/C=C\CC(=O)OC)C=C[C@@H]1Oc1ccc(OC)cc1 | 3.98 µM (active)
33 | O=C1C2Cc3c([nH]c4ccccc34)C(c3ccccc3)N2C(=O)C2Cc3c([nH]c4ccccc34)C(c3ccccc3)N12 (stereo not given) | inactive
34 | COc1cccc(C2C(C)CCC3C(=O)N(C)C(C(C)C)C(=O)N32)c1 (stereo not given) | inactive
35 | COC(=O)NC(CC(C)=O)c1cccs1 (stereo not given) | inactive
36 | C=CCOC(=O)C(C(C)=O)C(NC(=O)OC)c1cccc(C)c1 (stereo not given) | inactive
37 | CC(=O)OCC1OC(c2ccc(C(C)=O)cc2)C=CC1OC(C)=O (stereo not given) | inactive
38 | CC1(C)OC(C(O)(c2cc(C(F)(F)F)cc(C(F)(F)F)c2)c2cc(C(F)(F)F)cc(C(F)(F)F)c2)C(C(O)(c2cc(C(F)(F)F)cc(C(F)(F)F)c2)c2cc(C(F)(F)F)cc(C(F)(F)F)c2)O1 (stereo not given) | inactive
39 | COC(=O)[C@@]1(Cc2ccc(F)cc2)[C@H]2c3cc(C(=O)N4CCCC4)n(CCc4c[nH]c5ccc(OC)cc45)c3C[C@H]2CN1C(=O)c1ccccc1 | 7.94 µM (active)
40 | COC(=O)[C@H](CCSC)NC(=O)C/C=C\[C@@H](C)CO | inactive
